{
  "source": "paper PMC7819943",
  "about": "“Rice protein-binding microarrays: a tool to detect cis-acting elements near promoter regions in rice”",
  "note": "The full ranking holds about 35,000 sequences; the median of “fluorescence intensity (a.u.)” is about 10,000, and the highest 2% start at about 52,000. Many of the other results were omitted from the sample, so the highest values are more common in it than they were.",
  "data": [
    {"target": "T1, OsWOX13 (Oryza sativa, UniProt Q5QMM3 1-267)", "T1 sequence": "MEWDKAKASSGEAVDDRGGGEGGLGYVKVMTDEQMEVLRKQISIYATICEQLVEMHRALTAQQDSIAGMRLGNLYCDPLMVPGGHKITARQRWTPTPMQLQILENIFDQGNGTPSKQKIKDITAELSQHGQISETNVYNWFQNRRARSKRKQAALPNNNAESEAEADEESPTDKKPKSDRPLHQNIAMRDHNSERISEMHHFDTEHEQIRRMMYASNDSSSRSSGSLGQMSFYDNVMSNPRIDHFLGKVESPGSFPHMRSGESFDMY", "assay": "protein-binding microarray (RPBM); PBS, 2% BSA, 51.3 ng/ul salmon testes DNA, 50 uM zinc acetate, 200 nM TF, 25 C, 1 h; high values mean tight binding", "conditions": "protein: recombinant; tags: N-terminal polyhistidine and DsRed monomer fusion (pET32a); label: CyDye5-dUTP incorporated in the synthesized complementary strand; 3' TTTTT single-stranded linker to array surface; dsDNA, one strand shown", "summary_of_the_method": "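A custom Agilent array was converted to double-stranded form by primer extension with Cy5-dUTP and blocked with 2% BSA. Protein at 200 nM in PBS with 2% BSA, salmon testes DNA and 50 µM zinc acetate was applied for 1 h at 25 °C, followed by washing. The proteins were polyhistidine–DsRed N-terminal fusions of transcription factors, expressed in E. coli BL21-CodonPlus and Ni–NTA-purified. The binding signal is per-feature fluorescence intensity (arbitrary units) from an Axon 4000B scanner.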", "values": [
      {"sequence": "AGGCCCAATTACTGATCGAAATTTCGATGATTTCGATCGACGGAGTCACCTAGTGCAG", "binding signal": "18500 fluorescence intensity (a.u.)"},
      {"sequence": "TGATGAAGATGATGAGCATGTGATTGAGCTGTCTGATTGCCGGAGTCACCTAGTGCAG", "binding signal": "33800 fluorescence intensity (a.u.)"},
      {"sequence": "TTATGGCTAATCATGAACTAATTAGACTCAAAAGATTCGTCGGAGTCACCTAGTGCAG", "binding signal": "23700 fluorescence intensity (a.u.)"},
      {"sequence": "ATTGCTGATTGAGCATGTAGACATTGCTAGTGGTAGTACGCGGAGTCACCTAGTGCAG", "binding signal": "58000 fluorescence intensity (a.u.)"},
      {"sequence": "GTTAGATTAGATTGGTACCTCATGTTACCTCGTACCTCATCGGAGTCACCTAGTGCAG", "binding signal": "55700 fluorescence intensity (a.u.)"},
      {"sequence": "CAGAATGACAACATTGACTGATTGACACTAGAAATACATACGGAGTCACCTAGTGCAG", "binding signal": "39000 fluorescence intensity (a.u.)"},
      {"sequence": "GGGCATAAATTTTGGTGATTTTCGGTTTTCTGAAGTTCCTCGGAGTCACCTAGTGCAG", "binding signal": "7130 fluorescence intensity (a.u.)"},
      {"sequence": "TGTGATTAGTTCTAATTTAATATAGCAAGAACTAGTGGATCGGAGTCACCTAGTGCAG", "binding signal": "53800 fluorescence intensity (a.u.)"},
      {"sequence": "ATCAAATCATATGTTAGATTGATCCTTCAATTAGTTAATTCGGAGTCACCTAGTGCAG", "binding signal": "24400 fluorescence intensity (a.u.)"},
      {"sequence": "GGGGATAATTTTGTAGCTCGATGACAAGTTGATTTGGTGTCGGAGTCACCTAGTGCAG", "binding signal": "19200 fluorescence intensity (a.u.)"},
      {"sequence": "CAAATTTATAATAATTAAAATTTAATTAATTATGTGTTAACGGAGTCACCTAGTGCAG", "binding signal": "57700 fluorescence intensity (a.u.)"},
      {"sequence": "AATTTCTTGTTCAATCATTTCATATATATATACATGTAGGCGGAGTCACCTAGTGCAG", "binding signal": "6120 fluorescence intensity (a.u.)"},
      {"sequence": "TGGATTAATTTCTCCTCTTCTCTTCCTCCCGTTTATAATACGGAGTCACCTAGTGCAG", "binding signal": "6370 fluorescence intensity (a.u.)"},
      {"sequence": "AATTATTGATTTGATGAAACTAATTTAGTATTATAAAGAGCGGAGTCACCTAGTGCAG", "binding signal": "51000 fluorescence intensity (a.u.)"},
      {"sequence": "TTCGATCCTGACTGGAATTGGATGCCTAGTTTGCCTTGCCCGGAGTCACCTAGTGCAG", "binding signal": "4190 fluorescence intensity (a.u.)"},
      {"sequence": "AGCCTAATTACGCCATGATTTGACAATGTGGTGCTACAGTCGGAGTCACCTAGTGCAG", "binding signal": "58300 fluorescence intensity (a.u.)"},
      {"sequence": "GCAGATTAGTCGTTAGTGGTGACAGAAACGGCAAAAGTGGCGGAGTCACCTAGTGCAG", "binding signal": "6220 fluorescence intensity (a.u.)"},
      {"sequence": "ATTGACAAGATAGATTGTTGCCCAATTTTCGAAGATGCTCCGGAGTCACCTAGTGCAG", "binding signal": "42000 fluorescence intensity (a.u.)"},
      {"sequence": "AAAATCAAGATTGATGTGGTTTCACCCCAACACAAGAAAACGGAGTCACCTAGTGCAG", "binding signal": "8050 fluorescence intensity (a.u.)"},
      {"sequence": "TATGATTTGTCTACGTTACAAACATAAACCTTTTCTTCTCCGGAGTCACCTAGTGCAG", "binding signal": "11400 fluorescence intensity (a.u.)"},
      {"sequence": "ATTTGATTGTATATTGTACTAGTGCTACTACTACGTGGAGCGGAGTCACCTAGTGCAG", "binding signal": "60400 fluorescence intensity (a.u.)"},
      {"sequence": "TGATCTGATTGAACAGTCAATCACAGATTCACAGTAGGACCGGAGTCACCTAGTGCAG", "binding signal": "62500 fluorescence intensity (a.u.)"},
      {"sequence": "TGATTAACAGCAACCATAGACGGGACAGGCCAGCCCACCACGGAGTCACCTAGTGCAG", "binding signal": "3260 fluorescence intensity (a.u.)"},
      {"sequence": "TTATTAATTCCATAATCAGAACTTTGATGTGATATAACCTCGGAGTCACCTAGTGCAG", "binding signal": "9130 fluorescence intensity (a.u.)"},
      {"sequence": "CTGCTGCTTGATTATTTGGGTTCAACTGGCAAGAACTATGCGGAGTCACCTAGTGCAG", "binding signal": "8890 fluorescence intensity (a.u.)"},
      {"sequence": "CAAACTAATAATTTGGCTTTTGGCTTCTGCTGAAGCAAGTCGGAGTCACCTAGTGCAG", "binding signal": "4830 fluorescence intensity (a.u.)"},
      {"sequence": "TTTCAAATCAAATCCAATCCTCCTCCTCCAGATCTCTCCACGGAGTCACCTAGTGCAG", "binding signal": "3410 fluorescence intensity (a.u.)"},
      {"sequence": "TTATAACACAAATAATATAATAGATATATAGACTGTTGTCCGGAGTCACCTAGTGCAG", "binding signal": "3650 fluorescence intensity (a.u.)"},
      {"sequence": "TGAAAATGATTTGGGATGGCATTTCAGCGGGTTGGGCTCACGGAGTCACCTAGTGCAG", "binding signal": "22000 fluorescence intensity (a.u.)"},
      {"sequence": "ATGGCTGGGTTGATTGATATGGAGTACAAACTAAGTGTAGCGGAGTCACCTAGTGCAG", "binding signal": "25000 fluorescence intensity (a.u.)"},
      {"sequence": "TCCACTTGGGTGATTAGAATCTGTCTTCCCTGTTTTAAGCCGGAGTCACCTAGTGCAG", "binding signal": "7670 fluorescence intensity (a.u.)"},
      {"sequence": "CATTATAGATTAATACATTTTGGGATGGAGGGAGTACTCACGGAGTCACCTAGTGCAG", "binding signal": "3200 fluorescence intensity (a.u.)"},
      {"sequence": "GTTTGTGATTAATCTGATTTCGTACTATTAACGTGCAACTCGGAGTCACCTAGTGCAG", "binding signal": "31300 fluorescence intensity (a.u.)"},
      {"sequence": "TCTAAATTGTATTTCTATATGGACTCTAGTCTCCTCTTCACGGAGTCACCTAGTGCAG", "binding signal": "14000 fluorescence intensity (a.u.)"},
      {"sequence": "TATTAGATTGGCTATAGATGAATTGGAGCTAGTAGTTGGCCGGAGTCACCTAGTGCAG", "binding signal": "46700 fluorescence intensity (a.u.)"},
      {"sequence": "GTAGATAGATGGCACATTGGCAGTGATGGCTGTGTACAGTCGGAGTCACCTAGTGCAG", "binding signal": "8260 fluorescence intensity (a.u.)"},
      {"sequence": "CACTTGATTAATTTATCCTCTCCTCGCGTCGCTGTCGCGTCGGAGTCACCTAGTGCAG", "binding signal": "52700 fluorescence intensity (a.u.)"},
      {"sequence": "GATCAAATTAATAGGTAACCCGCTGGTCAAACCTATGGGTCGGAGTCACCTAGTGCAG", "binding signal": "18000 fluorescence intensity (a.u.)"},
      {"sequence": "TTCACAAATTTTGATGCGATGATTAGCTAAGGCATGTTCGCGGAGTCACCTAGTGCAG", "binding signal": "23500 fluorescence intensity (a.u.)"},
      {"sequence": "ATATTATTTATAAATTGTGTGTGCAACTGACTTGTGGGCCCGGAGTCACCTAGTGCAG", "binding signal": "3490 fluorescence intensity (a.u.)"},
      {"sequence": "TAATTTAATTTAATTACCTCCCTAATCACTCTCGCTCGCTCGGAGTCACCTAGTGCAG", "binding signal": "46200 fluorescence intensity (a.u.)"},
      {"sequence": "TCTAGAGAATTAGCCCTGATTATAATGTGAGACTTTGCATCGGAGTCACCTAGTGCAG", "binding signal": "4870 fluorescence intensity (a.u.)"}
    ]}
  ]
}
